Results on 51 compounds are retold here after ChEMBL document CHEMBL3988442, “University of Dundee, Small-Polar-MMV Screening Library” (2021).

Assay [1] concerns the target T1, Aspartate--tRNA(Asp/Asn) ligase (Mycobacterium tuberculosis (strain ATCC 25618 / H37Rv)) (UniProt P9WFW3). Note: in the data most compounds retested in dose-response had high values.
T1 sequence (whole entry): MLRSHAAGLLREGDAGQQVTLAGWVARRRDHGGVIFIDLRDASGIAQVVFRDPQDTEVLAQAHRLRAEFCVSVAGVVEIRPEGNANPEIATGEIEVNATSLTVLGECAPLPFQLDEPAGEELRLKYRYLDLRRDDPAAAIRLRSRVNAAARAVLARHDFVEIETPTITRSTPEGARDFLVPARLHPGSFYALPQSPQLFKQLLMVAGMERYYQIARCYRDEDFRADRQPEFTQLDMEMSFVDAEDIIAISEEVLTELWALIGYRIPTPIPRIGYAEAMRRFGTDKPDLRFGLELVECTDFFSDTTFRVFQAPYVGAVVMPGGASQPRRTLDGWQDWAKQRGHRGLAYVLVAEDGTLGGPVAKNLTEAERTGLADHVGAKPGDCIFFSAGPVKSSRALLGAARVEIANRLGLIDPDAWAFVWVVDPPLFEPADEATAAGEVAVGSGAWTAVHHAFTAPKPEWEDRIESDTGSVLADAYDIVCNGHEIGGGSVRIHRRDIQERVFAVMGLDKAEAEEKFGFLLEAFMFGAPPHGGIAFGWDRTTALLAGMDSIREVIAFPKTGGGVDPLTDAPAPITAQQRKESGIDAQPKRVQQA
The experiment in a line: Assay for Asp RNA synthetase-1 from Mycobacterium tuberculosis. It counts as functional. Set-up: scale not given: direction of the effect not stated beside the values. To be noted: 30 µM.

For assay [2], the target named is Shiga toxin 2 (Escherichia coli O157:H7) (UniProt P09385+P09386). The experiment in a line: E. coli 0.157:H7 Shiga Toxin SOP - stx2 screening assay. It counts as functional. Further details: scale not given: direction of the effect not stated beside the values. To be noted: 30 µM.

With `Cc1nc(CN(C)C2CCN(Cc3nc4ccccc4s3)C2)no1` (configuration not stated), the Percent Effect is -0.253% in assay [1] and 0.376% in assay [2].
As to `O=C1NCCN1C1CCN(CCc2cccs2)CC1`, the Percent Effect in assay [1] was -0.519%; in assay [2], 4.4%.
For `c1ccc(OCc2nnc3n2CCN(CC2CCOCC2)C3)nc1` the same measures were 10.1% and 7.95%.
For `COc1cccc(N2CCN(C(=O)C(O)c3cccc(Cl)c3)CC2=O)c1` (configuration not stated), the figures for the Percent Effect in assay [1] and in assay [2] were 0.569% and -24.2%, respectively.
In the case of `CCn1cc(C(=O)NCc2csc(Br)c2)cn1`, the Percent Effect was -3.16% in assay [1] and 6.72% in assay [2].
The matching figures for `Cc1cccc(N2CCN(C(=O)CN3CCN(CCO)CC3)CC2)c1`: 1.98% and 0.874%.
As to `O=C(NCC1(CO)CC1)c1cccc2ccccc12`, the Percent Effect in assay [1] was -3.45%; in assay [2], -0.178%.
In the case of `CC(NCc1ccc(F)cc1)c1ccc(OCC(=O)NC2CC2)cc1` (configuration not stated), the Percent Effect in assay [1] was 0.888%; in assay [2], -19.1%.
`COc1cccc(-c2nc(C)c(C(=O)NC(CO)CCSC)s2)c1` (configuration not stated): the Percent Effect is -3.69% in assay [1] and -34.8% in assay [2].
For `COc1ccnc(N2CCN(C(=O)c3csc(C(C)C)n3)CC2)n1`, the Percent Effect in assay [1] is -5.15%; in assay [2], -4.83%.
Take `COc1ccc(F)cc1C(=O)N(C)Cc1cc(C)on1`: the Percent Effect in assay [1] is -3.3%; in assay [2] it was -29.3%.
Regarding `CCN(CC)CCNC(=O)c1nn(CC)cc1Cl`, the Percent Effect is -6.16% in assay [1] and -57% in assay [2].
`Cc1[nH]ncc1C(=O)N1CCCC(c2cc(C(F)(F)F)[nH]n2)C1` (configuration not stated): the Percent Effect in assay [1] was 0.845%; in assay [2], 24.8%.
The matching figures for `Nc1nc2c(c(=O)[nH]1)CCN(C(=O)c1cccc3nccnc13)C2`: 6.9% and -31.4%.
For `CC(=O)N1CCCn2nc(CNS(=O)(=O)c3cc(C)cs3)cc2C1` the same measures were 1.67% and 5.82%.
Take `CCC(=O)N1CCc2nc3cc(OC)c(OC)cc3c(=O)n2CC1`: the Percent Effect is -5.4% in assay [1] and -7.9% in assay [2].
`CNC(=O)[C@H]1C[C@H]2OCC[C@H]2N(Cc2ccc(C)o2)C1`: the Percent Effect in assay [1] was -1.06%; in assay [2], -4.41%.
Turning to `COc1ccc(-c2csc(N)c2C#N)cc1OC`, the values for the Percent Effect in assay [1] and in assay [2] were 3.46% and -24.5%, respectively.
`CCN1CCN(C2CCN(Cc3ncc(C(C)(C)C)o3)CC2)C1=O`: the Percent Effect is -3.69% in assay [1] and 6.2% in assay [2].
With `CO[C@@H]1CCN(C(=O)c2ccccn2)[C@H]1Cc1ccccc1`, the Percent Effect in assay [1] was determined as 3.21%; in assay [2], 4.36%.
`Cc1ccccc1CN1CCN(CC(=O)Nc2cccnc2)CC1`: the Percent Effect was -2.08% in assay [1] and 17% in assay [2].
Consider `CCO[C@@H]1CO[C@@]2(CCCN(S(=O)(=O)c3cccnc3)C2)C1`, for which the Percent Effect was 9.04% in assay [1] and -20% in assay [2].
The matching figures for `CCN(CC)C1CCN(C(=O)NCc2c(C)noc2C)CC1`: 0.182% and -1.12%.
Turning to `CC(C)c1nc2n(n1)CC(NCc1nnc(-c3ccco3)o1)CC2` (configuration not stated), the Percent Effect in assay [1] was -3.46%; in assay [2], 11.7%.
Consider `COCCN1CC[C@@H](O)[C@@H]1Cc1ccccc1`, for which the Percent Effect in assay [1] was 1.19%; in assay [2], -38.2%.
On to `Cc1nn(C)c(Cl)c1C1CCCN1C(=O)c1ccc2nncn2c1` (configuration not stated), for which the Percent Effect was -1.25% in assay [1] and 2.44% in assay [2].
The matching figures for `Cc1cc2cc(C(=O)N3CC[C@H](O)[C@]4(CCCO4)C3)ccc2o1`: 1.13% and -10.1%.
For `Cc1cc(=O)n2ncnc2n1CC(O)c1ccccc1Cl` (configuration not stated) the same measures were -0.03% and -19.6%.
`CC(=O)Nc1nc(C(=O)NCc2ccc(N3CCCCCC3)nc2)cs1`: the values for the Percent Effect in assay [1] and in assay [2] were 6.56% and -131%, respectively.
As for `CCOc1ccccc1C(=O)NS(=O)(=O)c1ccc2c(c1)OCCCO2`, the Percent Effect is -0.534% in assay [1] and 19.9% in assay [2].
For the compound `N#Cc1ccc(OC2CCN(C(=O)c3ccc4c(c3)OCO4)CC2)nc1`, the values for the Percent Effect in assay [1] and in assay [2] were -8.83% and -32.6%, respectively.
As to `CCc1noc(C(C)N2CCC(NC(=O)c3ccc(C)s3)CC2)n1` (configuration not stated), the Percent Effect was 5.23% in assay [1] and -30.1% in assay [2].
As to `CCCc1nc(CN2CCOC(Cn3cncn3)C2)no1` (configuration not stated), the figures for the Percent Effect in assay [1] and in assay [2] were 0.917% and -23.1%, respectively.
For `Cc1nsc(NC(=O)N2CCC(C(C)(C)O)CC2)n1` the same measures were 0.0141% and -27.4%.
For `Cc1cc(NC(=O)C(c2cccc(F)c2)N2CCOCC2)ccn1` (configuration not stated) the same measures were 5% and -6.3%.
Turning to `CCN(CCn1cccn1)Cc1nc(-c2cccs2)oc1C`, the Percent Effect in assay [1] was -0.251%; in assay [2] it was 7.38%.
For `Cc1nc(C)n(CC2CCCN(CCCOc3ccccc3)C2)n1` (configuration not stated), the results for the Percent Effect in assay [1] and in assay [2] were 0.568% and 8.48%, respectively.
As for `O=C(c1ccco1)N1CCC2(CCOC2)C1` (configuration not stated), the Percent Effect in assay [1] is 2.53%; in assay [2], -46.7%.
With `Cc1[nH]ccc1C(=O)N1CCCC(c2nccn2Cc2cscn2)C1` (configuration not stated), the Percent Effect in assay [1] is -2.28%; in assay [2], 4.58%.
As to `CCSCCNC(=O)C(c1cccc(F)c1)N(C)C` (configuration not stated), the Percent Effect in assay [1] was 0.0558%; in assay [2], 12.8%.
Regarding `Cc1nc(C2CCCN(C(=O)C(C)(C)n3cc(Cl)cn3)C2)no1` (configuration not stated), the Percent Effect in assay [1] was -5.75%; in assay [2] it was -14.3%.
The matching figures for `Cc1ccc(N2CC3(COCCN(Cc4cccnc4)C3)OCC2=O)s1` (configuration not stated): 10.1% and -4.57%.
With `Cc1ccc(C)c(C(NC(=O)C(C)(C)C)c2cccnc2)c1` (configuration not stated), the figures for the Percent Effect in assay [1] and in assay [2] were -1.21% and 1.8%, respectively.
Consider `Cc1csc(N2CCN(CC(=O)Nc3c(C)n[nH]c3C)CC2C)n1` (configuration not stated), for which the results for the Percent Effect in assay [1] and in assay [2] were 2.07% and 17.4%, respectively.
For `COc1ccc(CC(=O)N2CCCC(n3cc(C)cn3)C2)cc1F` (configuration not stated) the same measures were -0.544% and 12.2%.
For `CCCS(=O)(=O)NC(C)C(=O)NCc1ccc(N2CCCC2)nc1` (configuration not stated), the results for the Percent Effect in assay [1] and in assay [2] were 2.42% and 7.72%, respectively.
As for `Cc1cccc2c1cnn2CCCNC(=O)C(C)C`, the Percent Effect in assay [1] was 11.8%; in assay [2], -9.88%.
The matching figures for `Cc1cc(C)n(CC(C)CNC(=O)[C@@H](C)NC(=O)OC(C)(C)C)n1` (some centres not stated): -1.38% and 9.62%.
With `CC(C)COCC(NC(=O)c1ccccn1)c1ccco1` (configuration not stated), the figures for the Percent Effect in assay [1] and in assay [2] were -1.2% and 28%, respectively.
Turning to `O=C(CN1CCC(c2cccc(F)c2)C1)NCC(F)(F)F` (configuration not stated), the Percent Effect in assay [1] is -6.79%; in assay [2] it was 2.95%.
As to `N#Cc1cnn(-c2ccc(C(=O)Nc3ccccn3)cc2)c1N`, the Percent Effect in assay [1] was -3%; in assay [2], -40.7%.
